Where a name gives a salt, the structure may show the parent alone.
What was measured:
Assay in all cases: Euclidean distance of Cell Painting phenotypic profile (signed KS, 77 features) to DMSO centroid (dimensionless distance); 5 or 10 uM (library dependent); higher = stronger phenotypic change vs DMSO (phenoactivity)
Details in all cases: 48 h
786-O = system: 786-O
Method in brief: (§1)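 At 10 or 5 uM, as set by the library, and 0.1% DMSO final, compounds were applied for 48 h to five cancer lines and one healthy fibroblast line. Stained cells were imaged confocally at 20X in 9 fields per well, and Harmony extracted 77 features scored as signed Kolmogorov-Smirnov statistics against vehicle wells on the same plate. Profiles underwent plate-position correction, correlation weighting and replicate averaging at the top dose. Phenoactivity is the Euclidean distance from each such profile to the median vehicle profile.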

A549 = system: A549
Method in brief: as §1

DU145 = system: DU145
Method in brief: as §1

FB = system: FB
Method in brief: as §1

HEPG2 = system: HEPG2
Method in brief: as §1

OVCAR4 = system: OVCAR4
Method in brief: as §1

Row | Compound | Euclidean distance (786-O) | Euclidean distance (A549) | Euclidean distance (DU145) | Euclidean distance (FB) | Euclidean distance (HEPG2) | Euclidean distance (OVCAR4)
1 | CNC(=O)c1ccc(N2C(=S)N(c3cnc(C#N)c(C(F)(F)F)c3)C(=O)C23CCC3)cc1F | 1.4 | 1.24 | 0.954 | 0.828 | 1.01 | 1.16
2 | COc1cc2c(Oc3ccc4[nH]c(C)cc4c3F)ncnc2cc1OCCCN1CCCC1 [Cediranib Maleate] | 4.34 | 4.46 | 3.51 | 4.67 | 4.09 | 5.11
3 | COc1cc(/C=C/C(=O)N2CCN(CC(=O)N3CCCC3)CC2)cc(OC)c1OC [Cinepazide maleate] | 1.21 | 0.96 | 1.04 | 1.16 | 0.337 | 1.41
4 | COc1ccc2c(O[C@@H]3C[C@H]4C(=O)N[C@]5(C(=O)NS(=O)(=O)C6CC6)C[C@H]5/C=C\CCCCN(C)C(=O)[C@@H]4C3)cc(-c3nc(C(C)C)cs3)nc2c1C [Simeprevir] | 1.38 | 2.3 | 1.29 | 0.939 | 0.799 | 1.23
5 | C[C@]12CC[C@@H]3c4ccc(OC(=O)c5ccccc5)cc4CC[C@H]3[C@@H]1CC[C@@H]2O [Estradiol Benzoate] | 0.619 | 0.854 | 0.933 | 1.35 | 0.557 | 1.01
6 | COC(=O)C1=C(C)NC(C)=C(C(=O)OC(C)(C)CN(C)CCC(c2ccccc2)c2ccccc2)C1c1cccc([N+](=O)[O-])c1 (centres undefined) [Lercanidipine] | 1.59 | 2.38 | 1.1 | 1.31 | 1.5 | 2.02
7 | CCCc1nn(C)c2c(=O)[nH]c(-c3cc(S(=O)(=O)N4CCN(C)CC4)ccc3OCC)nc12 [Sildenafil Mesylate] | 1.12 | 0.763 | 0.989 | 1 | 0.692 | 0.995
8 | CS(=O)(=O)c1ccc(C(=O)Nc2ccc(Cl)c(-c3ccccn3)c2)c(Cl)c1 [Vismodegib (GDC-0449)] | 1.82 | 1.01 | 0.671 | 1 | 0.631 | 0.924
9 | Cc1cc2c(cc1CC(=O)c1sccc1S(=O)(=O)Nc1onc(C)c1Cl)OCO2 [Sitaxentan sodium] | 0.839 | 0.821 | 0.942 | 0.796 | 0.95 | 1.46
10 | CC(C)C[C@H](NC(=O)CNC(=O)c1cc(Cl)ccc1Cl)B(O)O | 5.04 | 3.61 | 5.19 | 3.83 | 4.44 | 4.31
11 | CCCCCCCCCCCCCCCC(=O)O[C@@H]1[C@@H](O)[C@@H](O)[C@@H]([C@H](NC(=O)[C@@H]2C[C@@H](CCC)CN2C)[C@H](C)Cl)O[C@@H]1SC [Clindamycin palmitate HCl] | 1.39 | 1.05 | 0.981 | 1.12 | 0.578 | 1.08
12 | CN1CCCN=C1/C=C/c1cccs1 [Pyrantel Pamoate] | 1.65 | 0.995 | 0.771 | 1.28 | 0.805 | 1.2
13 | CN1CCN(c2cccc(Nc3nc4c(-c5ccc(S(C)(=O)=O)cc5)cccn4n3)c2)CC1 | 1.38 | 1.14 | 1.07 | 1.26 | 0.565 | 1.25
14 | O=C(O[C@@H]1C[C@@H]2C[C@H]3C[C@H](C1)N2CC3=O)c1c[nH]c2ccccc12 [Dolasetron] | 1.37 | 2.35 | 2.37 | 1.37 | 0.624 | 2.04
15 | CC(C)(C#N)c1cc(Cn2cncn2)cc(C(C)(C)C#N)c1 [Anastrozole] | 1.11 | 0.727 | 0.702 | 0.902 | 0.572 | 1.41
16 | CCCNC(C)C(=O)Nc1ccccc1C (centres undefined) [Prilocaine] | 1.25 | 0.85 | 0.708 | 1.93 | 0.648 | 0.974
17 | COc1nc(C)cnc1NS(=O)(=O)c1cccnc1-c1ccc(-c2nnco2)cc1 [Zibotentan (ZD4054)] | 1.49 | 0.567 | 0.656 | 0.844 | 1.11 | 0.898
18 | CC(C)(Oc1ccc(C(=O)c2ccc(Cl)cc2)cc1)C(=O)O [Fenofibric acid] | 0.559 | 1.24 | 0.978 | 1.59 | 0.698 | 0.976
19 | NC(=S)N/N=C/c1ncccc1N [Triapine] | 3.56 | 2.65 | 3.67 | 3.09 | 2.83 | 3.6
20 | N#Cc1ccc(Oc2ccc3c(c2)COB3O)cc1 [Crisaborole (AN2728)] | 1.25 | 1 | 0.832 | 0.837 | 2.52 | 1.91

Row | Compound | Euclidean distance (786-O) | Euclidean distance (A549) | Euclidean distance (DU145) | Euclidean distance (FB) | Euclidean distance (HEPG2) | Euclidean distance (OVCAR4)
21 | Nc1ccc(C(=O)Nc2cccc(-c3nc(N4CCOCC4)c4oc5ncccc5c4n3)c2)cn1 | 4.09 | 5.02 | 4.16 | 1.63 | 3.45 | 2.25
22 | O=C(Nc1cccc2c(=O)cc(-c3nnn[nH]3)oc12)c1ccc(OCCCCc2ccccc2)cc1 [Pranlukast] | 0.942 | 1.36 | 0.906 | 0.842 | 1.13 | 0.86
23 | Clc1ccccc1CN1CCc2sccc2C1 [Ticlopidine HCl] | 1.29 | 1.12 | 1.3 | 1.59 | 0.746 | 1.56
24 | CCC(=O)N1CCN(c2ccc(-n3c(=O)ccc4cnc5ccc(-c6cnc7ccccc7c6)cc5c43)cc2C(F)(F)F)CC1 [Torin 1] | 2.66 | 3.46 | 2.74 | 4.26 | 2.78 | 3.47
25 | N#CC[C@H](C1CCCC1)n1cc(-c2ncnc3[nH]ccc23)cn1 | 2.03 | 1.27 | 1.36 | 1.23 | 0.819 | 0.709
26 | CC(C)Cc1ccc(C(C)C(=O)O)cc1 (centres undefined) [Ibuprofen Lysine] | 1.27 | 0.944 | 1.68 | 0.93 | 1.17 | 1.07
27 | C[C@](N)(Cc1ccc(O)c(O)c1)C(=O)O [Methyldopa] | 1.49 | 0.734 | 1.09 | 0.909 | 0.55 | 0.729
28 | Fc1ccc([C@@H]2CCNC[C@H]2COc2ccc3c(c2)OCO3)cc1 [Paroxetine HCl] | 1.46 | 1.59 | 1.59 | 1.93 | 2.28 | 1.54
29 | CC1C(=O)OC2C(O)C34C5CC(C(C)(C)C)C36C(OC(=O)C6O)OC4(C(=O)O5)C12O (centres undefined) [Ginkgolide B] | 0.999 | 1.63 | 0.921 | 1.25 | 2.11 | 1.3
30 | COc1cc(F)c(F)c(Nc2ccc(I)cc2F)c1NS(=O)(=O)C1(C[C@H](O)CO)CC1 [Refametinib (RDEA119. Bay 86-9766)] | 2.91 | 2.51 | 2.83 | 3.57 | 1.79 | 2.27
31 | COc1cc2c(cc1OC)[C@@H]1Cc3ccc(OC)c(OC)c3CN1CC2 [Rotundine] | 1.84 | 0.769 | 1.07 | 1.26 | 0.595 | 1.2
32 | CCN(CC)CCOc1ccc2c(c1)C(=O)c1cc(OCCN(CC)CC)ccc1-2 [Tilorone dihydrochloride] | 2.8 | 3.87 | 2.37 | 5.04 | 4.45 | 3.1
33 | C=C1/C(=C\C=C2/CCC[C@]3(C)[C@@H]([C@H](C)/C=C/[C@@H](O)C4CC4)CC[C@@H]23)C[C@@H](O)C[C@@H]1O [Calcipotriene] | 0.625 | 1.01 | 0.941 | 2.13 | 0.91 | 1.51
34 | CC(C)c1nc(CN(C)C(=O)N[C@@H](CCN2CCOCC2)C(=O)N[C@H](CC[C@H](Cc2ccccc2)NC(=O)OCc2cncs2)Cc2ccccc2)cs1 [Cobicistat (GS-9350)] | 2.05 | 2.31 | 1.67 | 1.66 | 1.23 | 1.96
35 | CC(=O)O[C@]1(C(C)=O)CC[C@H]2[C@@H]3C[C@H](C)C4=CC(=O)CC[C@]4(C)[C@H]3CC[C@@]21C [Medroxyprogesterone acetate] | 1.02 | 1.4 | 1.65 | 1.31 | 1 | 1.06
36 | C1CNCCN1 [Piperazine] | 1.04 | 1.08 | 0.846 | 1.09 | 0.402 | 1.67
37 | O=C(c1ccc(/C=C/c2n[nH]c3ccccc23)cc1)N1CCNCC1 | 3.16 | 3.89 | 3.66 | 3.31 | 2.78 | 3.53
38 | CC1(C)CNc2cc(NC(=O)c3cccnc3NCc3ccncc3)ccc21 [Motesanib Diphosphate (AMG-706)] | 1.29 | 1.76 | 1.48 | 1.96 | 1.27 | 1.37
39 | C=CC(=O)Nc1cccc(Oc2nc(Nc3ccc(N4CCN(C)CC4)cc3)nc3ccsc23)c1 | 4.18 | 3.94 | 2.73 | 3.64 | 3.85 | 3.57
